Data published in PubChem BioAssay AID1566 (Sanford-Burnham Center for Chemical Genomics, 2009).
Out of some 290,000 compounds screened, about 1,800 (0.62%) were called active. Cut-off read from the data, not from the text of the source: active = inhibition above about 50%; inactive = the rest. The entries come from a sample that favours actives as a whole.

assay: NOD2 signaling inhibitors, cell-based, luminescence, uHTS, HEK293 (AID 1566); settings: HEK293 NOD2/NF-kB luciferase reporter, at 4 µM, active compounds read high

inhibition, active:
O=C(O)c1c2c(nc3ccccc13)/C(=C/c1ccc(O)cc1)CC2 72.4%, CCCCCCCCCc1nc2sc3c(c2c(=O)n1NC(=O)c1ccc([N+](=O)[O-])cc1)CC(C)(C)OC3 57%, C=CCn1c(C)cc(C2=NNC(=NC(C)(C)C)SC2)c1C 63.3%, COc1ccccc1CNC(=O)N1CCN(c2ccccc2C)CC1 71%, CCc1oc2ccccc2c1C(=O)c1cc(Br)c(O)c(Br)c1 51.8%, COc1ccc(S(=O)(=O)N/N=C\c2ccc3c(c2)OCO3)c(OC)c1 51.2%, Cc1cc(-n2c(C)cc(C(=O)CSc3ncnc4ccccc34)c2C)no1 52.3%, O=C(N/N=C/c1cc([N+](=O)[O-])ccc1O)NC12CC3CC(CC(C3)C1)C2 64%, Cc1ccc2nc(NC(=O)c3ccccn3)sc2c1 76.3%, CCOc1ccc(C(=O)CSCCC(=O)O)cc1 53.4%, CCOC(=O)c1ccc(NC(=O)c2ccc(NC(=O)C3CCCO3)cc2)cc1 (stereo not drawn) 51.3%

inhibition, inactive:
CNC(C)C#Cc1ccc2c(=O)c3c(OC)cccc3oc2c1 (stereo not drawn) -33.5%, CC(C(=O)NCc1ccccc1)N1CCN(c2ccc(F)cc2)CC1 (stereo not drawn) 5.1%, COCc1ccc(CN2CCC(C(=O)Nc3cccc(-c4cscn4)c3)CC2)o1 7.2%, O=S(=O)(Nc1cc(Sc2ncn[nH]2)c(O)c2ccccc12)c1ccccc1 19%, Cc1nc2sccn2c(=O)c1S(=O)(=O)Nc1ccc(N2CCOCC2)c(Cl)c1 33.7%, COc1ccc(NC(=O)CSc2ccc(-c3sc(C)nc3C)nn2)cc1 4.8%, CC1CCc2c(sc3ncnc(N4CCOCC4)c23)C1 (stereo not drawn) 26%, COc1ccc(OC)c(N2C(=O)CC(C(C)c3ccccc3)C2=O)c1 (stereo not drawn) 9.7%, COC(=O)c1ccccc1NS(=O)(=O)c1ccc(NC(C)=O)cc1 1.9%, Cc1nn(C)c(C)c1CCC(=O)N1CCCC(C(=O)c2cccc(OC(C)C)c2)C1 (stereo not drawn) 14.2%, S=c1[nH]nc(-c2ccc(Cl)cc2)n1/N=C/c1cccs1 -8.1%, Cc1cccc(NC(=O)CCC(=O)Nc2nnc(C(F)(F)F)s2)c1 8.6%, CC1(c2ccccc2)NC(=O)N(CC(=O)Nc2nnc(C3CC3)s2)C1=O (stereo not drawn) -9.7%, CC(=C/c1ccccc1)/C=N/Nc1nc(N2CCOCC2)nc(N2CCOCC2)n1 -9.3%, COc1ccc(-c2csc(NC(=O)Cc3cc(OC)c(OC)c(OC)c3)n2)cc1OC 22.7%, COCCn1c(C)cc(C(=O)COC(=O)c2ccc[nH]c2=O)c1C 29.6%, Cc1cccc(C2(c3cccc(C)c3)CC2C(=O)Nc2ccc([N+](=O)[O-])cc2O)c1 (stereo not drawn) 48.8%, CCOc1ccccc1N(CC(=O)NCC1CCCO1)C(=O)CNS(=O)(=O)c1ccccc1 (stereo not drawn) -15.5%, CCOc1ccccc1C(=O)N1CCN(c2cccc(Cl)c2)CC1 -14%, CC(C)(C)C1=CC(=O)C(N2CCOCC2)=CC1=O 14.9%, O=C(c1ccc(Cl)cc1)N1CCCCC(Sc2nnc(-c3ccc4c(c3)OCO4)o2)C1=O (stereo not drawn) 29.1%, Cc1ccc(OCC(=O)c2cc(C)c(C)cc2C)c([N+](=O)[O-])n1 12.2%, CCc1cc(=O)oc2cc(C)cc(OCC(=O)C(C)(C)C)c12 8.9%, Cc1n[nH]c(=O)nc1NC1CCCCC1 3%, Cc1sc2nc3c(C(=O)N4CCN(c5ccccn5)CC4)cccn3c(=O)c2c1C 3.3%, O=C(Nc1ccc2snnc2c1)N1CCCCC1 3.3%, Cc1ccc(NC(=O)c2ccc3c(c2)OCCO3)cc1S(=O)(=O)Nc1cccc(Cl)c1 10.3%, O=C(COC(=O)c1cccnc1Cl)c1ccc(Cl)cc1Cl 9.1%, N#Cc1c2n(c3c(=O)n(Cc4ccccc4Cl)cnc13)CCCCC2 16.9%, O=C(c1ccc(Br)c([N+](=O)[O-])c1)N1CCN(Cc2ccccc2)CC1 10%, Cc1ccn2cc(C(=O)N3CCCC(Nc4ccc(F)cc4)C3)nc2c1 (stereo not drawn) -9.3%, O=C(CN1C(=O)c2ccccc2S1(=O)=O)c1cccc(Br)c1 0.6%, Cc1[nH]nc(N)c1-c1ccc(Cl)cc1 14.7%, O=C(NCC1OCCc2ccccc21)c1ccc(NC(=O)c2cccc(Br)c2)cc1 (stereo not drawn) 2.8%, COc1ccc(C2NC(=O)NC(C)=C2[N+](=O)[O-])cc1OC (stereo not drawn) 9.2%, CN1CCN(C(=S)c2cn(Cc3ccccc3F)c3ccccc23)CC1 2.8%, O=C(CCl)Nc1ccccc1Sc1ccccc1 -24.6%, O=C(CCCCn1c(=O)c2ccccc2n(CC(=O)Nc2ccccc2)c1=O)NCc1ccco1 3.3%, CC(C)C(=O)OCc1cn(-c2ccc(Cl)c(Cl)c2)nn1 10.3%, COc1cccc(NC(=O)NC2CCCCC2C)c1 (stereo not drawn) 0.4%, Cc1ccc(S(=O)(=O)NCc2ccc(C(=O)N3CCCC3)cc2)cc1 -3.3%, CCOc1ccc(N(C)c2ccc(/C=C3/SC(=S)NC3=O)cc2)cc1 -2.9%, COc1ccc(OCC(=O)N/N=C/c2ccc(N(C)C)cc2)cc1 -12.2%, O=C(Oc1ccc(Cl)c2cccnc12)c1cccc([N+](=O)[O-])c1 13.8%, Cc1cc(NC(=O)CN(C)S(=O)(=O)c2cccc(Cl)c2)no1 0.9%, Cc1cccc(N2CCN(C(=O)C3CCCCC3)CC2)c1C -34.8%, COc1cccc(Oc2c(C)oc3c(CN4CCCCC4)c(O)ccc3c2=O)c1 18.7%, Cc1ccc(S(=O)(=O)N(CC(=O)NCCSCc2ccco2)c2ccc(F)cc2)cc1 -2.2%, CCC(C)(C)c1ccc(OCCCC[n+]2ccc(C)cc2)c(C(C)(C)CC)c1 29.7%, C=C(C)C(=O)Oc1ccc(N2C(=O)[C@@H]3C4C=CC(C4)[C@@H]3C2=O)cc1 -1.5%, CN(C)S(=O)(=O)c1ccc(C(=O)Nc2cc3c(cc2C(=O)O)OCCCO3)cc1 4%, O=C(Nc1cccc2ccccc12)C1CCN(C(=O)NCc2ccccc2)CC1 -12.5%, O=C1OCC2=C1C(c1ccccc1)CC(=O)N2c1ccc(F)cc1 (stereo not drawn) -3.1%, CCc1ccc(S(=O)(=O)NCc2cn3ccsc3n2)s1 13.4%, CCOC(=O)Cc1ccc(NC(=O)c2ccc([N+](=O)[O-])cc2)cc1 -1.9%, CCn1c(=O)n(CC)c2cc(S(=O)(=O)N3CCCCC3)c(C)cc21 -12.1%, Cc1ccc(C(=O)Nc2cccc(C(F)(F)F)c2)cc1Nc1cnccn1 14%, CC(C(=O)NC1CCCCCC1)n1cc([N+](=O)[O-])cn1 (stereo not drawn) 3.3%, CCOC(=O)C1=C(c2ccccc2)O/C(=C(/C(=O)OC)C(F)(F)F)S1 5.4%, Cc1cccc(Oc2ccc(N)cc2)c1 -4%, COc1ccc(NC(=S)NCCc2ccccc2)c(C)c1 1.7%, CCC(C)(C)c1ccc(OCCCC[n+]2ccccc2)c(C(C)(C)CC)c1 12%, Cc1ccc(S(=O)(=O)NNC(=O)c2ccccc2O)cc1 8.4%, O=C(c1ccccc1)N1CCN(CC(O)COc2cccc3ccccc23)CC1 (stereo not drawn) -10%, Cc1ccccc1C(=O)N1CCN(C(c2ccccc2)c2ccccc2)CC1 46.9%, CCOc1ccc(-c2nc3n(c(=O)c2C#N)CCS3)cc1 -0.8%, Cc1cc2c(s1)c1cnn(Cc3ccccc3F)c(=O)c1n2C 10.1%, Cc1ccc(C(=O)NNC(=O)c2ccc(NC(=O)C(C)(C)C)cc2)cc1 8.3%, COc1ccccc1OCC(=O)N1CCCC(Nc2ccc(C)c(C)c2)C1 (stereo not drawn) 16.3%, COC(=O)c1ccc(NC(=O)c2ccccc2NS(C)(=O)=O)cc1 6.5%, Cc1c(NC(=O)NCc2ccccc2)c(=O)n(-c2ccccc2)n1C -6.6%, Clc1cccc(-c2ccnc3nc(-n4cccc4)nn23)c1 5.6%, COCCSc1nnc(NC(=O)C2CC(=O)N(CCc3ccc(F)cc3)C2)s1 (stereo not drawn) 16.7%, S=C(NCc1ccccc1)Nc1cccc2ccccc12 3.3%, CC(C)OC(=O)Nc1ccc(Oc2c(F)c(F)c(F)c(F)c2F)cc1 -5.3%, Cc1cccc(-n2cc(C(=O)O)c(=O)cc2C)c1 1.7%, C/C(=C\c1ccccc1)CN1CCN(Cc2ccc(C)o2)C(CCO)C1 (stereo not drawn) -6.3%, CC(C)c1ccc(C(C)NCCS(=O)(=O)c2ccc(Cl)cc2)cc1 (stereo not drawn) 14.9%, COc1ccccc1/C=C1\SC(=S)N(CCC(=O)N2CCCCC2CCO)C1=O (stereo not drawn) 5.9%, CCc1ccccc1NC(=O)CN(C)C(=O)CN1C(=O)NC2(CCCCCC2)C1=O 9.4%, CC(C)c1ccc(C(C)NCCS(=O)(=O)c2ccc(Br)cc2)cc1 (stereo not drawn) -12.3%, COc1ccc(/C=N/Nc2nnc(-c3ncc[nH]3)c3ccccc23)cc1 -81.3%
